Hit rate of the full screen: of about 52,000 compounds, about 4,300 (8.3%) were called active. Cut-off read from the data, not from the text of the source: active = survival mostly below about 52% (no sharp cut-off); inactive = mostly above about 56%. The sample as a whole holds a higher share of actives than the screen did.
System: DeltatarO mutant
Test: growth inhibition of S. aureus wild type versus tarO mutant, primary screen, teichoic acid synthesis inhibitors, RN4220, OD600 (AID 463173)
Conditions: OD600, 18 h, hits give low values, screened at 18.75 µg/mL (by protocol)

Row | SMILES | survival
1 | Cc1cccc(OC(C)C(=O)N2CCC(c3nc4ccccc4o3)CC2)c1C (centres undefined) | 75% (inactive)
2 | CCn1cc(C(=O)OCC(=O)Nc2cc(Cl)ccc2C)c(=O)c2ccc(C)nc21 | 74% (inactive)
3 | Cc1[nH]c2ccccc2c1Cc1nnc(SCC(N)=O)n1Cc1ccco1 | 99% (inactive)
4 | Cc1ccc(NC(=O)c2oc3ccccc3c2NC(=O)C2CCCCC2)cc1 | 2% (active)
5 | Cc1cccc(Cc2c(C)nc3nc(SCC(=O)NC4CCCCC4)nn3c2C)c1 | 40% (active)
6 | CN(C)c1ccc(CNC(=O)c2cccc(NC(=O)N3CCSc4ncccc43)c2)cc1 | 94% (inactive)
7 | Cc1cccc(CS(=O)(=O)Cc2ccc(C(=O)NCc3ccccc3)o2)c1 | 124% (inactive)
8 | CCOC(=O)C1CCCN(C(=O)c2ccc3c(c2)sc2nc(-c4cccc(OC)c4)cn23)C1 (centres undefined) | 77% (inactive)
9 | CCC(=O)N1CCc2cc(Br)cc(S(=O)(=O)N3CCCC(C(=O)NCc4ccccc4)C3)c21 (centres undefined) | 107% (inactive)
10 | CCOc1ccc(CCNC(=O)c2cnc3c(-c4ccccc4)c(C)nn3c2C)cc1OCC | 20% (active)
11 | CCOc1ccc(Sc2cc(C(=O)NCCc3ccccc3)c3ccccc3n2)cc1 | 73% (inactive)
12 | CCc1ccc(S(=O)(=O)c2nnn3c2nc(N(C)Cc2ccccc2)c2cc(Cl)ccc23)cc1 | 82% (inactive)
13 | CCCOc1ccc(NC(=O)CC2C(=O)N(c3ccccc3)C(=O)N2Cc2ccc(F)cc2)cc1 (centres undefined) | 17% (active)
14 | O=C(Nc1nccs1)c1cccc(C(=O)Nc2nccs2)c1 | 98% (inactive)
15 | COc1ccc(-c2cn3c(n2)sc2cc(C(=O)NCCCc4ccccc4)ccc23)cc1 | 65% (inactive)
16 | c1coc(-c2nc3ccccn3c2Nc2ccc3c(c2)OCCO3)c1 | 53% (active)
17 | Cc1cc(Nc2ccc(C)c(C)c2)n2cnnc2n1 | 94% (inactive)
18 | O=C(NCc1ccc2c(c1)CCN2C(=O)c1ccccc1)c1cc2ccccc2[nH]1 | 6% (active)
19 | COc1ccc(NC(=O)CCSc2nc(-c3ccco3)cc(C(F)(F)F)n2)cc1OC | 50% (inactive)
20 | Cc1cc(=O)n(CC(=O)N2CCCc3ccccc32)c2c1c(C)nn2-c1cccc(F)c1 | 85% (inactive)
21 | Cc1ccccc1CNC(=O)c1ccc(Cn2c(SCc3ccccc3)nc3cccnc32)cc1 | 0% (active)
22 | O=C(CC1C(=O)N(c2ccc(F)cc2)C(=O)N1Cc1ccc2c(c1)OCO2)Nc1ccc(F)cc1 (centres undefined) | 72% (inactive)
23 | O=C(NC1CCN(CC(=O)N2CCOCC2)CC1)C1CCCCC1 | 95% (inactive)
24 | COc1ccc(C)cc1S(=O)(=O)Nc1cccc(-c2ccc(N3CCC(C)CC3)nn2)c1 | -2% (active)
25 | Cc1cc(F)ccc1NC(=O)CN1C(=O)CCc2cc(S(=O)(=O)N3CCOCC3)ccc21 | 76% (inactive)
26 | COc1cc(NC(=O)CCc2nc3cccnc3n2Cc2cccs2)cc(OC)c1OC | 78% (inactive)
27 | CCOc1ccccc1CNC(=O)c1cnc2sc(N3CCOCC3)nn2c1=O | 67% (inactive)

Row | SMILES | survival
28 | COc1ccc(-c2cn3nc(N4CCC(C(=O)Nc5cccc(OC)c5)CC4)sc3n2)cc1 | 94% (inactive)
29 | COc1ccc(CCC(=O)NC2CC(=O)N(c3ccccc3)C2)cc1 (centres undefined) | 126% (inactive)
30 | Cc1c(C(=O)NCc2ccc(Cl)cc2)sc2nc3n(c(=O)c12)CCCC3 | 95% (inactive)
31 | CCOC(=O)c1cc(-c2ccccc2)n(-c2cccc(C(=O)Nc3cccc(F)c3)c2)c1C | 135% (inactive)
32 | CCCCNC(=O)C1CCN(S(=O)(=O)c2ccc3c(ccn3CC)c2)CC1 | 99% (inactive)
33 | COC(=O)c1oc2ccc(Cl)cc2c1C | 65% (inactive)
34 | COc1ccccc1Nc1nc(C)nc(N)c1S(=O)(=O)c1ccccc1 | 84% (inactive)
35 | CCOc1ccccc1CNC(=O)CSc1nnc(C)c2c(C)n(-c3ccccc3)nc12 | 83% (inactive)
36 | COc1ccc(CCNC(=O)c2ccc3c(c2)sc2nc(-c4ccc(C)cc4)cn23)cc1OC | 81% (inactive)
37 | CCOc1ccc(N(C)C(=O)c2oc(=O)c3ccccc3c2-c2ccccc2)cc1 | 55% (inactive)
38 | CCOC(=O)c1cc(-c2ccc(C)cc2)n(CC(=O)Nc2ccc(OC)cc2OC)c1C | 97% (inactive)
39 | COc1ccc(NC(=O)Cn2nc(-c3ccccc3)c3cnc4ccc(C)cc4c32)cc1 | 63% (inactive)
40 | Cc1cccc(N2CCN(C(c3ccccc3)c3nnc(-c4ccccc4F)o3)CC2)c1C (centres undefined) | 58% (inactive)
41 | O=C(Cn1c(C(=O)NCc2ccco2)cc2sccc21)c1ccccc1 | 92% (inactive)
42 | COc1cc(CNCCSc2nnnn2C)ccc1OCc1ccccc1 | 73% (inactive)
43 | COc1cc(C(=O)NCc2nc(-c3ccc(Cl)cc3)no2)cc(OC)c1OC | 59% (inactive)
44 | Cc1ccc(-c2nc(CCNC(=O)C(=O)Nc3ccc(C)c(Cl)c3)cs2)cc1 | 60% (inactive)
45 | O=C(NCc1ccc2c(c1)CCN2C(=O)c1ccccc1)Nc1cccc(C(F)(F)F)c1 | 123% (inactive)
46 | CN1CCN(Cc2nc(N)nc(Nc3ccccc3)n2)CC1 | 70% (inactive)
47 | CCC(=O)N1CCc2cc(CNS(=O)(=O)c3ccc(Cl)s3)ccc21 | 93% (inactive)
48 | Cc1oc(-c2ccccc2F)nc1CSc1nnc(C)n2c1cc1occc12 | 74% (inactive)
49 | CCn1c(SCc2ccccc2F)nc(=O)c2c(C(=O)OC)cc(C3CC3)nc21 | 52% (active)
50 | CCCCN(C)CCNC(=O)c1ccc2c(c1)NC(=O)CN2 | 71% (inactive)
51 | Cc1ccc(C(=O)CSc2nc(-c3ccccc3)nc3c2CCCC3)cc1C | 15% (active)
52 | CCC(CC)C(=O)N1CCN(Cc2ccccc2)CC1 | 94% (inactive)
53 | COc1ccccc1CNC(=O)C1CCN(c2nnc(C)c3c(C)n(-c4ccccc4)nc23)CC1 | 104% (inactive)
54 | CCNC(=O)CC1C(=O)N(c2ccc(C)cc2)C(=O)N1CCC(C)C (centres undefined) | 91% (inactive)

Reference: PubChem BioAssay AID463173 (ICCB-Longwood Screening Facility, Harvard Medical School, 2010)
